The supplement of paper PMC6411743
± gives the standard deviation of the averaged measurements. Of roughly 6,200 targets only a part is listed; those with the largest changes were picked by preference.

Compound: Nc1ncnc2c1ncn2[C@@H]1O[C@H](COP(=O)(O)OP(=O)(O)NP(=O)(O)O)[C@@H](O)[C@H]1O [adenylyl imidodiphosphate]
Assay: NP40-soluble protein abundance relative to vehicle (solubility fold change) (ratio); higher = more soluble protein in presence of AMP-PNP
Summary of the method: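 Jurkat crude lysate (Dounce-homogenised) was treated with eight concentrations from 0.1 to 10 mM for 10 min at room temperature, then 3 min at 37 °C. It was solubilised with 0.8% NP40 and benzonase (60 min, 4 °C) and ultracentrifuged, and the supernatant was TMT-labelled for LC-MS/MS. Intensities were vsn-normalised, and the value is the fold change against the NP40-processed vehicle per replicate, from three independent experiments.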

Sequence of UniProt Q9BPZ3 (Q9BPZ3 whole entry, one chain of several): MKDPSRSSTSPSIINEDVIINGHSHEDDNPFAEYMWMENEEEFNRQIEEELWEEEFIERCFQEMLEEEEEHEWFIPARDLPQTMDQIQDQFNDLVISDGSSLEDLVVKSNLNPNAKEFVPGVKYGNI
Sequence of UniProt Q9UIA9 (Q9UIA9 whole entry): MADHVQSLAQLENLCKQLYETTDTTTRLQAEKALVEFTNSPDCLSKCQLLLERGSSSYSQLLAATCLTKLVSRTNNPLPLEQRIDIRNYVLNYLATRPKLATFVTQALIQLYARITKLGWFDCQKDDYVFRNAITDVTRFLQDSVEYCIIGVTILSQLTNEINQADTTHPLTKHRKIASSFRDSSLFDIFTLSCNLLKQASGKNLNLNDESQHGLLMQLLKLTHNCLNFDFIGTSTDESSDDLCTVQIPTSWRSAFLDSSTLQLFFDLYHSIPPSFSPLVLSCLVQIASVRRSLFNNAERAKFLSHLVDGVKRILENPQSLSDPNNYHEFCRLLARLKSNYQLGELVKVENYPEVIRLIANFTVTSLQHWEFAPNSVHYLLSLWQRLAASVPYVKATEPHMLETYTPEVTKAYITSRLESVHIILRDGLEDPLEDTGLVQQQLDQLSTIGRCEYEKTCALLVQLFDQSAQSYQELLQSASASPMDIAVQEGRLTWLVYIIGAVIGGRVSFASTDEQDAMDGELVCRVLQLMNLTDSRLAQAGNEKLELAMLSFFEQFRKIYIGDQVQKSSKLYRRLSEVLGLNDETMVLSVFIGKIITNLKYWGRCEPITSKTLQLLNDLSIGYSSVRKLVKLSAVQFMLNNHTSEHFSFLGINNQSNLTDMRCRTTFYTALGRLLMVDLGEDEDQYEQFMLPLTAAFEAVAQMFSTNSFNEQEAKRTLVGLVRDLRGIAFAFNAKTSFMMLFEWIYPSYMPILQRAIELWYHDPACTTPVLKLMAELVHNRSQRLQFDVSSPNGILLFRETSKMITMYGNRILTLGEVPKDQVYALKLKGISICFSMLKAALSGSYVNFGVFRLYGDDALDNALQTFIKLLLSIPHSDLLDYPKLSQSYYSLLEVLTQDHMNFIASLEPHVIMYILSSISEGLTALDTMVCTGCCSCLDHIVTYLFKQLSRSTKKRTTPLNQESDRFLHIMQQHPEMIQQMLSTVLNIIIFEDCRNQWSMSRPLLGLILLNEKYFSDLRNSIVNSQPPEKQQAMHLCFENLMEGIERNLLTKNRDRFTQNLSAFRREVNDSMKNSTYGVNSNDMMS
Sequence of UniProt Q9ULF5 (Q9ULF5 whole entry): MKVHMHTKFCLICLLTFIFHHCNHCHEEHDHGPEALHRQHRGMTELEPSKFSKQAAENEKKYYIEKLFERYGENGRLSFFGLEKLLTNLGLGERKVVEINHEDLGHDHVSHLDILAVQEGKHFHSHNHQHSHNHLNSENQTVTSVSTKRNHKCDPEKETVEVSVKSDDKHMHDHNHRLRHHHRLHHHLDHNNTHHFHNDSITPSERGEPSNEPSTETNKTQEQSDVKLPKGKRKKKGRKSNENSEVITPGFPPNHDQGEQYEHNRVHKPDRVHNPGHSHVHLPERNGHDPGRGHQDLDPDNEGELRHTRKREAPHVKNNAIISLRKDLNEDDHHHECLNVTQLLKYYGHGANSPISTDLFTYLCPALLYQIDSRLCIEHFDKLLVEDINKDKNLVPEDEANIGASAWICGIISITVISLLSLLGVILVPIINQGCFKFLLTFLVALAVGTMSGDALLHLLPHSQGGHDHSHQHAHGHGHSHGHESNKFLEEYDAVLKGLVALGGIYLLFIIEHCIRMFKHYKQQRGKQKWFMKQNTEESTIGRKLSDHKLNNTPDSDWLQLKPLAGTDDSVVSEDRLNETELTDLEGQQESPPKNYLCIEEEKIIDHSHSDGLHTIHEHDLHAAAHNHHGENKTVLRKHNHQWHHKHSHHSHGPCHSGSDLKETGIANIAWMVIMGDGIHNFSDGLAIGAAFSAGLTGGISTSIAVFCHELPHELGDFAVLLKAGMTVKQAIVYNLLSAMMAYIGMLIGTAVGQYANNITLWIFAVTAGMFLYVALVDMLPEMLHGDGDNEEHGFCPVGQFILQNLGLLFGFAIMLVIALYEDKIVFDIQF
Sequence of UniProt Q9Y5Y5 (Q9Y5Y5 whole entry): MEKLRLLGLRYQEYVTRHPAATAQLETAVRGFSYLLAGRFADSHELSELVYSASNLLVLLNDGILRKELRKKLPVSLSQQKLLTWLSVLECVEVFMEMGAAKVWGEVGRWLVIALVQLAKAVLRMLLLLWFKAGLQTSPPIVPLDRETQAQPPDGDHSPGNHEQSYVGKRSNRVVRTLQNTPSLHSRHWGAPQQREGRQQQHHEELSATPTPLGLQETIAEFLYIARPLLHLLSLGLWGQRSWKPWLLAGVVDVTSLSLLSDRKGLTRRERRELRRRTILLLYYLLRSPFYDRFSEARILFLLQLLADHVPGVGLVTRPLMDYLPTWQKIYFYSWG
Sequence of UniProt Q9BQ39 (Q9BQ39 whole entry, one chain of several): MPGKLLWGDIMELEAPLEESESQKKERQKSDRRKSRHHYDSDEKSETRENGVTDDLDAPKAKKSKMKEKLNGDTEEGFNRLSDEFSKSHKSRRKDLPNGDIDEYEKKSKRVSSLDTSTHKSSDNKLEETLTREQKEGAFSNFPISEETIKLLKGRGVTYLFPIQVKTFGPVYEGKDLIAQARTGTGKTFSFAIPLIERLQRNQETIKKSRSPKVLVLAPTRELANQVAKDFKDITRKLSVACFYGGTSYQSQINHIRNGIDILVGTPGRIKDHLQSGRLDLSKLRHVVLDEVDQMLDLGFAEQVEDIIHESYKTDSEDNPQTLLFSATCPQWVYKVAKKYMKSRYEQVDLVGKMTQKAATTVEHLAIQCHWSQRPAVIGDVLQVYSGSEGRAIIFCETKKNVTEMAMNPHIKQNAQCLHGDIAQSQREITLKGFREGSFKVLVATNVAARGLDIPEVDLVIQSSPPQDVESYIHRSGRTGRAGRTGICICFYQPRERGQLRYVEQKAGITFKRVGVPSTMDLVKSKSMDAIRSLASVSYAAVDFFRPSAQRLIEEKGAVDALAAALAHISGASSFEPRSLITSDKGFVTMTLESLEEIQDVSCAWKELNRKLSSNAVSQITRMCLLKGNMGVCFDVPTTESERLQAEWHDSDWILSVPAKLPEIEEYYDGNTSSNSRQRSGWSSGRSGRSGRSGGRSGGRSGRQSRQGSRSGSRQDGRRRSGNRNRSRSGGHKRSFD
Sequence of UniProt Q9UDR5 (Q9UDR5 whole entry): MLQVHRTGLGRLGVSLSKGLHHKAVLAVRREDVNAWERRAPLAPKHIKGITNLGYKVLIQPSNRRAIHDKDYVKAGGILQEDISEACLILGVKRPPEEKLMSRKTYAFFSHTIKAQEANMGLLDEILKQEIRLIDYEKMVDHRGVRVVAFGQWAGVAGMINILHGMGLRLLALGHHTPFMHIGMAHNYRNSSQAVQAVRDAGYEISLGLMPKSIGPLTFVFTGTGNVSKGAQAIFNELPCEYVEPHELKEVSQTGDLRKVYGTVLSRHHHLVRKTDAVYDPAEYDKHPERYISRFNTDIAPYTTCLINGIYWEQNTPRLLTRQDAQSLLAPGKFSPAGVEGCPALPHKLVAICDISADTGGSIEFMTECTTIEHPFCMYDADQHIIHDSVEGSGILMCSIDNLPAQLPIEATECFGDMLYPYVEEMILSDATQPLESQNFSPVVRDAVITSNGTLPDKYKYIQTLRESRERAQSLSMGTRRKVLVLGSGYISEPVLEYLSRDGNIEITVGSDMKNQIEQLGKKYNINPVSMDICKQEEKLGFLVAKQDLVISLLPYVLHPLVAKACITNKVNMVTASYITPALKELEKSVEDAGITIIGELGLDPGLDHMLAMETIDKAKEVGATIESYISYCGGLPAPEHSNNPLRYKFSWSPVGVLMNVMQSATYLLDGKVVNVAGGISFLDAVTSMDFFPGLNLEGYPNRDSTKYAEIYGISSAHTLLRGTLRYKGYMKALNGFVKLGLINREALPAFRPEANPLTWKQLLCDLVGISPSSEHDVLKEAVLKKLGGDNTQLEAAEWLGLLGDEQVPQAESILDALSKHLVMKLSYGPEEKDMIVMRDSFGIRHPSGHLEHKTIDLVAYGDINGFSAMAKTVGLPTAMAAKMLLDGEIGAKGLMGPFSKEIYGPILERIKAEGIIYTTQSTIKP
Sequence of UniProt Q9ULW0 (Q9ULW0 whole entry): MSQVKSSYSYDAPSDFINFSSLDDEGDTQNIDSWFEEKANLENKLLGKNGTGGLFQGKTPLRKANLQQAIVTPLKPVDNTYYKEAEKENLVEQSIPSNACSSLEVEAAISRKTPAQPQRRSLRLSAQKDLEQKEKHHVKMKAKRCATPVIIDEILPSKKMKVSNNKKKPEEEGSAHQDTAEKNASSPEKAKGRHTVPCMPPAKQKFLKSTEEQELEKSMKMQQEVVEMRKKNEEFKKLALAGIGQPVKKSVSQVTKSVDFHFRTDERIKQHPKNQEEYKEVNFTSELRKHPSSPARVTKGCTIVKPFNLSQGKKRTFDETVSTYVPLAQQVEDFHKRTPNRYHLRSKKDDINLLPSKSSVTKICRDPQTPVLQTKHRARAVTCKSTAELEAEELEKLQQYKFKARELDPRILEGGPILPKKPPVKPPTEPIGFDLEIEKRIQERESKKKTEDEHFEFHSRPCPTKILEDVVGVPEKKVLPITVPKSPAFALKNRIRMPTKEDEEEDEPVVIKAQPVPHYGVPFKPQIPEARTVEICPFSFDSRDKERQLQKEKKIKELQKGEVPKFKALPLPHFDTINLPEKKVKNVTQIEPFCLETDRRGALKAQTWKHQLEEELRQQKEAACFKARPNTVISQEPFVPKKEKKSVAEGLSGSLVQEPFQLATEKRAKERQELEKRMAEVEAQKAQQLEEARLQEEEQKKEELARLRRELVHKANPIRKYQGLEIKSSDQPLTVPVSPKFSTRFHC
Sequence of UniProt Q96CT7 (Q96CT7 whole entry): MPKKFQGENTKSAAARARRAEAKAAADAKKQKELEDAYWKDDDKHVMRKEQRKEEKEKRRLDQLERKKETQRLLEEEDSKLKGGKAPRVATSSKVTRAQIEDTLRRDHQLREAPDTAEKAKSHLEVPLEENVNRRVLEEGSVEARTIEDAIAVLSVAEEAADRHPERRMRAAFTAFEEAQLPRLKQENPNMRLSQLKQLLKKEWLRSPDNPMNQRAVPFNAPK

Target	NP40-soluble protein abundance (concentration: 1mM)	NP40-soluble protein abundance (concentration: 2mM)	NP40-soluble protein abundance (concentration: 4mM)	NP40-soluble protein abundance (concentration: 6mM)	NP40-soluble protein abundance (concentration: 8mM)	NP40-soluble protein abundance (concentration: 10mM)
UniProt Q9BU76|Q9BU76-4	1.03 ± 0.04	1.04 ± 0.052	1 ± 0.067	1.01 ± 0.035	0.99 ± 0.031	0.989 ± 0.038
AASS (UniProt Q9UDR5)	0.9781 ± 0.0043	0.935 ± 0.098	0.969 ± 0.035	0.947 ± 0.021	0.979 ± 0.01	0.939 ± 0.027
SLC39A10 (UniProt Q9ULF5)	0.998 ± 0.021	1.07 ± 0.045	1.01 ± 0.026	1 ± 0.029	0.985 ± 0.04	0.994 ± 0.036
UniProt Q9Y5Y5|Q9Y5Y5-2	0.967 ± 0.051	0.97 ± 0.05	0.9611 ± 0.0026	1.04 ± 0.024	1.03 ± 0.032	1.02 ± 0.052
CCDC124 (UniProt Q96CT7)	1.13 ± 0.037	1.29 ± 0.15	1.35 ± 0.058	1.58 ± 0.12	1.86 ± 0.17	2.16 ± 0.25
UniProt Q9BPZ3|D6R9Y1	0.981 ± 0.02	1.01 ± 0.044	0.945 ± 0.028	0.966 ± 0.051	0.929 ± 0.014	0.9085 ± 0.0067
TPX2 (UniProt Q9ULW0)	1.09 ± 0.013	1.2 ± 0.077	1.23 ± 0.066	1.27 ± 0.049	1.32 ± 0.072	1.39 ± 0.049
XPO7 (UniProt Q9UIA9)	0.973 ± 0.036	0.932 ± 0.035	0.96 ± 0.019	0.958 ± 0.037	0.966 ± 0.015	0.939 ± 0.03
UniProt Q9Y320|Q9Y320-2	0.936 ± 0.038	0.89 ± 0.056	0.918 ± 0.036	0.952 ± 0.048	0.962 ± 0.04	0.95 ± 0.039
UniProt Q9Y2A7|Q9Y2A7-2	0.972 ± 0.026	0.974 ± 0.034	0.9706 ± 0.0091	1 ± 0.019	0.976 ± 0.02	0.985 ± 0.026
UCK1 (UniProt Q9HA47)	0.981 ± 0.029	1.01 ± 0.028	1.01 ± 0.011	1.02 ± 0.026	0.9745 ± 0.0089	1.01 ± 0.01
BCS1L (UniProt Q9Y276)	0.966 ± 0.021	0.874 ± 0.11	0.996 ± 0.024	0.955 ± 0.035	0.982 ± 0.024	0.937 ± 0.035
PUS3 (UniProt Q9BZE2)	1.01 ± 0.013	0.997 ± 0.0053	1 ± 0.026	1.03 ± 0.054	0.978 ± 0.032	0.974 ± 0.019
UniProt Q96L91|Q96L91-2|Q96L91-3|Q96L91-5	1.03 ± 0.036	1.09 ± 0.038	1.05 ± 0.028	1.05 ± 0.061	1.03 ± 0.057	1.1 ± 0.084
UniProt Q9BQ39|A0A087WVC1	1.22 ± 0.068	1.27 ± 0.062	1.35 ± 0.023	1.43 ± 0.04	1.52 ± 0.097	1.5 ± 0.14
